The source of these data is PubChem BioAssay AID1347076 (National Center for Advancing Translational Sciences (NCATS), 2019).

Hit rate of the full screen: of about 400,000 compounds, about 13,000 (3.2%) were called active. Inconclusive results (about 18%) are left out. Only a selection was taken, and actives are over-represented in it overall. Unmarked numbers belong to inactive results. The call rests on the fitted dose curve; in most records, active means well fitted cell-killing curve with a large enough effect; inconclusive means small, poorly fitted or top-dose-only effect, or effect the other way; inactive means flat fitted curve, though single readings scatter.
On the % scale 0 is the no-effect control and ±100 the full control effect; potency means the concentration at half of the fitted maximal effect.

The assay can be described thus: qHTS assay for MDR1-selective chemotherapeutics: Primary screen using the drug-selected MDR subline cells KB-V1. Further: nearly all actives have a fitted effect of over 60% in size. The note with it: KB-V1 MDR cells viability, CellTiter-Glo, 72 h; series mostly up to 46.1 µM; activity change, negative = cytotoxicity: at the top concentration. An excerpt:
A prime difficulty in effectively treating cancer is the development of cellular resistance to multiple structurally unrelated anticancer drugs, a phenomenon known as multidrug resistance (MDR). […] Numerous strategies to overcome P-gp-mediated MDR have been explored, including the design of drugs that evade recognition and efflux, and development of inhibitors to block efflux and restore drug accumulation. […] An alternative approach is to exploit resistance by identifying drugs that target MDR cells over the non-resistant parental cells from which they were selected. […] The development of MDR1-selective agents represents a new strategy for resolving multidrug resistance, as it remains a long-standing clinical challenge for cancer chemotherapy.
Our goal is to identify compounds that selectively kill P-gp-expressing MDR cells. We will identify MDR1-selective compounds by comparing toxicity of compounds in the screening library against parental, drug-naive (KB-3-1) adenocarcinoma cells as well as their drug-selected MDR sub-line (KB-V1). The differential toxicity of compounds against these two cell lines will be used to identify MDR1-selective compounds, whose cytotoxicity is potentiated, rather than diminished, by P-gp expression. This assay will be utilized to conduct a quantitative high-throughput screen (qHTS) in collaboration with the NIH Chemical Genomics Center to identify selective agents, and probe hits arising from the screen will be validated using secondary assays and characterized through a well-established follow-up research program. This screen was run against the entire NCGC library collection of about 400,000 compounds.
NIH Molecular Libraries Probe Production Network [MLPCN]
NIH Chemical Genomics Center [NCGC]
PI: Michael Gottesman, National Cancer Institute, NIH
Briefly, 5 microL of media containing either KB-V1 cells (columns 1-2, 4-48) are dispensed into Greiner white, treated solid-bottom 1536-well assay plates (media-only control is added to column 3). Compounds are then transferred via Kalypsys pin tool equipped with 1536-pin array (10 nL slotted pins, V&P Scientific, San Diego, CA). Following addition of compound, the plates are incubated at 37 degrees C for 72 hours. CellTiter-Glo (2.5 µL/well) is then added, and the plates are read in a ViewLux reader (Perkin-Elmer, clear luminescence filter, 1 second exposure, 1x binning) following a 10 minute incubation. All cells are dispensed in DMEM phenol-red free media containing 10% FBS.
Library plates were screened starting from the lowest and proceeding to the highest concentration. Vehicle-only plates, with DMSO being pin-transferred to columns 5-48, will be inserted uniformly at the beginning and the end of each library in order to monitor and record any shifts in the background, which can be affected by reagent dispensers or loss in enzyme activity over time. Screening data will be corrected, normalized, and concentration-effect relationships will be derived by using publicly-available NCGC, NCATS curve fitting algorithms (http://ncgc.nih.gov/pub/openhts).
In the case of `Cc1ccc(S(=O)(=O)N(c2cccc(C)c2)C2CCS(=O)(=O)C2)cc1` (stereo unspecified), the Potency was 16.4 µM (active).

With `CCN(CC)C(=O)C1=C(C)N(Cc2ccccc2)C(=O)C(CC(=O)NC(c2ccccc2)c2ccccc2)C1` (stereo unspecified), the “activity change, negative = cytotoxicity” value is 5.18%.

Take `CCOC(=O)N1CCN(C(c2cccnc2)c2ccc3cccnc3c2O)CC1` (stereo unspecified): the Potency was 16.4 µM (active).

Take `Cc1ccc2nc(/C(C#N)=C/c3ccc(-c4ccc(C(=O)OC(C)C)cc4)o3)[nH]c2c1`: the “activity change, negative = cytotoxicity” value is 0.0041%. On the same count and under the same terms, the result for `CCOC1=C2[C@H]([C@H]3C(=O)N(c4ccccc4)C(=O)[C@H]3C1)[C@@H](c1ccccc1)N(S(=O)(=O)c1ccc(C)cc1)[C@H]2c1ccccc1` reads 9.91%. Regarding `COc1cc2nc(NCC(C)c3ccccc3)n3nc(-c4ccccc4)nc3c2cc1OC` (stereo unspecified), the “activity change, negative = cytotoxicity” value is -3.41%.

For the compound `COc1ccc(/C=C(/CC(=O)Nc2ccc(C)cc2)c2nc3ccccc3s2)cc1`, the “activity change, negative = cytotoxicity” value was 7.41%. Still for that read-out and setting: the result for `Cc1nnc(SC(C)C(=O)c2c[nH]c3ccccc23)n1C1CC1` (stereo unspecified) reads 12.2%; that for `COc1ccc(-c2nc3ccc(Br)cn3c2Cc2ccc(C)cc2)cc1OC`, 11.7%; that for `Nc1[nH]c(C(=O)c2ccccc2)c(-c2ccncc2)c1C(=O)NCc1cccc2ccccc12`, -26.5%. The same measure, in the same setting: next, `O=C(Nc1ccc(NC(=O)c2cccs2)cc1)c1ccc2ccccc2c1`: 1.68%; `CC(C)CN1CCC1(C)C(=O)Nc1ccc(OC(F)F)cc1` (stereo unspecified): -2.57%. With `Cn1ncc(Br)c1C(=O)NCc1cccs1`, the “activity change, negative = cytotoxicity” value was -7.92%. Consider `CCc1cc2c(N3CCN(c4nnc(CC)s4)CC3)ncnc2s1`, for which the Potency is 3.66 µM (active). Regarding `COc1cc(CNC(=O)c2cc3n(n2)CCCN(Cc2cccc(F)c2)C3=O)cc(OC)c1OC`, the “activity change, negative = cytotoxicity” value was 1.03%. Same read-out and setting: the result for `CC1(C(=O)O)CCN1C(=O)/C=C/c1ccccc1` (stereo unspecified) reads 3.25%; that for `CC(C)OCCCn1c(SCC(=O)c2ccccc2)nc2c(sc3ccccc32)c1=O`, -4.17%; that for `CC(C)(C(=O)N1CCC1(C)C(=O)NS(=O)(=O)c1ccc(Br)cc1)c1ccccc1` (stereo unspecified), 5.43%.

Consider `CCNS(=O)(=O)c1ccc(CCC(=O)N2CCN(c3cc(Cl)ccc3C)CC2)cc1`, for which the Potency was 14.6 µM (active). As to `O=C(COc1ccc(Br)cc1F)NC1CCN(Cc2ccccc2)CC1`, the “activity change, negative = cytotoxicity” value is -5.46%. For `COCCCn1cc(CN2CC(N(C)C)CS2(=O)=O)nn1` (stereo unspecified), the “activity change, negative = cytotoxicity” value is -8.55%. The same measure, in the same setting: next, `CSc1n[nH]c(-c2ccco2)n1`: -8.81%; `Cc1ccn(CC(=O)N2N=C(C(F)F)CC2(O)C(F)F)n1` (stereo unspecified): 13.8%; `CCOC(=O)[C@]12CCCC=C1N(Cc1ccc3c(c1)OCO3)C(=O)[C@H](CC(=O)N1CCN(C(=O)c3ccco3)CC1)C2`: 0%. On to `CC1CCC2(CC1)NC(=O)N(CC(=O)NCc1ccco1)C2=O` (stereo unspecified), for which the “activity change, negative = cytotoxicity” value was 11.2%.

`OC(c1ccccc1)c1nc(-c2cnc3ccccc3c2)cs1` (stereo unspecified): the Potency was 16.4 µM (active).
